How the values were obtained:
[1] = molecular target: T1, Aspartate--tRNA(Asp/Asn) ligase (Mycobacterium tuberculosis (strain ATCC 25618 / H37Rv)) (UniProt P9WFW3); test: Assay for Asp RNA synthetase-1 from Mycobacterium tuberculosis; assay type: functional; parameters: scale not given: direction of the effect not stated beside the values; conditions: 30 µM; also: in the data most compounds retested in dose-response had high values
T1 sequence (whole entry): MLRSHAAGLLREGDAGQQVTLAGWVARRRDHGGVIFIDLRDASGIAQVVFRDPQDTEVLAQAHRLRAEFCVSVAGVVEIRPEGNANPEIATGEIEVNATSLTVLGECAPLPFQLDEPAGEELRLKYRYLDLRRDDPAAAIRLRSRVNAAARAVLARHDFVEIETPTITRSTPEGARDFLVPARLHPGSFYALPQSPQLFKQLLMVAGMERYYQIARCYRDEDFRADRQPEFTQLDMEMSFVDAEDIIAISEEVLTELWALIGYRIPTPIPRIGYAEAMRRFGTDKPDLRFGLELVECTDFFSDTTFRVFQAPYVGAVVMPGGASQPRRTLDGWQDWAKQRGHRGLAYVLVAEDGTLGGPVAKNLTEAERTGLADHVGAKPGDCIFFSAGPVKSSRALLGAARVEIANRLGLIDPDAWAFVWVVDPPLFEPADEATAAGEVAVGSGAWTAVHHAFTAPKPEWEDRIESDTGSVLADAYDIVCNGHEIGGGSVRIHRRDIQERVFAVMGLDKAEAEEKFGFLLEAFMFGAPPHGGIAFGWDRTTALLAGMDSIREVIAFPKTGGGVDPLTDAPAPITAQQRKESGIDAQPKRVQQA

[2] = molecular target: Shiga toxin 2 (Escherichia coli O157:H7) (UniProt P09385+P09386); test: E. coli 0.157:H7 Shiga Toxin SOP - stx2 screening assay; assay type: functional; parameters: scale not given: direction of the effect not stated beside the values; conditions: 30 µM

| Compound | Percent Effect [1] | Percent Effect [2] |
| --- | --- | --- |
| COCc1nc(C(=O)NS(=O)(=O)c2cc(F)ccc2F)cs1 | -0.5% | -51.5% |
| O=C(O)c1csc(S(=O)(=O)Nc2cccc(OC(F)F)c2)c1 | -0.5% | -13.1% |
| O=C(Nc1ccnc(OC2CCOC2)c1)C1CCC1 (centres undefined) | -4.32% | -20.1% |
| Cc1ccccc1CN1CCN(CC(=O)Nc2cccnc2)CC1 | -2.08% | 17% |
| COc1cccc(N2CCN(Cc3ccc(NC(C)=O)cc3)CC2=O)c1 | -1.75% | -2.21% |
| CCc1cc(NCCc2ccc(O)cc2)n2nccc2n1 | 5.69% | 5.92% |
| Cc1nc2ccccc2nc1CN(C)CC1CCCN1c1cccnn1 (centres undefined) | 1.76% | 22.3% |
| CC(C)NC(=O)NCCCc1cc(N)n(-c2ccccc2)n1 | -8.28% | -2.61% |
| Cc1ccc(C)c(-n2ccc3nc(N4CCCC4)ncc3c2=O)c1 | -4.04% | -36.3% |
| Cc1ccc(CC(=O)N2CCCC(c3cc(C)[nH]n3)C2)cn1 (centres undefined) | -0.962% | -18.6% |
| O=C(C1SCCc2sccc21)N1CCN(CCO)CC1 (centres undefined) | -0.774% | 24.8% |
| N#Cc1cccnc1NCc1cccnc1N1CCC(C(N)=O)CC1 | 4.47% | -10.3% |
| CCNc1cc2c(nn1)CCN(C(=O)c1cc3nc(C)ccc3o1)C2 | -4.95% | -51.6% |
| CN(Cc1ccc2c(c1)OCCO2)C(=O)Cn1ccccc1=O | -7.28% | -21.6% |
| CC(C)N1CCn2c(nc3cc(C(N)=O)ccc32)C1 | 0.319% | -34% |
| CCNC(c1cccnc1)c1ccc(F)c(F)c1 (centres undefined) | -4.58% | 10.8% |
| Cc1nn(C)c(C)c1C1CCCN1C(=O)c1cnc2n[nH]c(C)c2c1 (centres undefined) | -5.16% | -21.8% |
| Cc1nnc2n1CCN(CCOc1ccccc1)C2 | -6.3% | -21.5% |
| Cn1cc(CCC(=O)N2C[C@H]3CC[C@@H]2CN(Cc2ccccc2)C3)cn1 | 2.92% | -3.02% |
| CCc1nnc2n1CCN(C(=O)C(C)COCc1ccccc1)C2 (centres undefined) | 0.562% | 31.4% |
| Cc1cc(C(=O)N2C[C@@H]3[C@@H](C2)OCC(=O)N3CC2CC2)no1 | 9.42% | -55.2% |
| CCOC(C)c1nc(CN2CCN(c3nccc(C)n3)CC2)cs1 (centres undefined) | -0.859% | -1.8% |
| CCCS(=O)(=O)N1CCC2(CN(c3cnn(C)c3)C(=O)CN2C)C1 (centres undefined) | -0.662% | -13.9% |
| CS(=O)(=O)N1CCC(O)(Cn2c(C3CC3)nc3ccccc3c2=O)CC1 | 1.5% | 11.1% |

| Compound | Percent Effect [1] | Percent Effect [2] |
| --- | --- | --- |
| COCCN1C(=O)C[C@H]2[C@H]1CCN2Cc1ccc(OC)cc1 | 6.6% | -4.38% |
| COc1ccc(CN2CCC3(CC2)NC(=O)CC3c2ccncc2)cc1 (centres undefined) | 5.29% | 9.6% |
| Cc1nn(-c2ccccc2)c(C)c1CNC1CCc2ncnn2C1 (centres undefined) | -2.94% | 4.77% |
| O=C1[C@H]2CC[C@H](CN(Cc3ccccc3OC(F)F)C2)N1CC1CC1 | 4.85% | 7.93% |
| CN(C(=O)c1cc(Cl)c[nH]1)C1CCN(c2ccccn2)CC1 | -6.49% | 1.72% |
| Cc1cnn(C2CCCN(C(=O)CCCNc3ncccn3)C2)c1 (centres undefined) | 1.18% | 20.6% |
| O=C(CCc1nc2cccnc2[nH]1)NCc1ccc2c(c1)OCO2 | 0.0581% | -41.8% |
| Cn1c(CN2CCOC(c3nc(C(C)(C)C)n[nH]3)C2)nnc1C1CC1 (centres undefined) | -5.04% | -21.1% |
| Cc1nc(-c2nnc[nH]2)sc1C(=O)N(Cc1cccnc1)C1CC1 | -2.72% | 7.27% |
| CN(C)Cc1ccc(C2CCCCN2C(=O)c2cccc(CO)n2)cc1 (centres undefined) | -3.06% | 0.431% |
| CN(C)C(=O)N1C[C@H]2CCC[C@@]2(COc2ccccn2)C1 | 3.31% | 10.3% |
| CC(C)Oc1ccccc1CNC(=O)N1CCC(n2cncn2)CC1 | -5.72% | -31.1% |
| COCC(=O)NCc1cccc(Br)c1 | -1.9% | 20.1% |
| Cc1ccc(CNC(=O)CN2CCCC(Cn3cncn3)C2)s1 (centres undefined) | -2.78% | -43.9% |
| O=C(CSc1ccc2c(c1)OCCO2)NS(=O)(=O)C1CCCCC1 | 1.67% | -14% |
| Cc1nc(CN(C)C2CCN(CC(=O)NC3CCOCC3)C2)no1 (centres undefined) | -1.22% | 17.1% |
| Cc1ccc(F)cc1S(=O)(=O)N(C)CC(N)=O | 2.69% | -5.32% |
| Cc1cccc(-c2noc(CN3CCC(N4CCNC4=O)CC3)n2)c1 | 0.152% | 11.2% |
| c1ccc(-c2noc3c2CN(CC2CC2)CC3)cc1 | 4.77% | -9.68% |
| CC(c1nc(C2CC2)no1)N1CCN(CCOCC(F)(F)F)CC1 (centres undefined) | -1.02% | -10.3% |
| CCOc1ncccc1C(=O)N1CCCCC1c1nccs1 (centres undefined) | -1.77% | 2.91% |
| OC(CN1CCN(Cc2ccc(F)c(F)c2)CC1)C1CC1 (centres undefined) | -4.54% | -0.879% |
| Cc1ccc(CN2C[C@@H]3COC[C@@H](NS(C)(=O)=O)[C@@H]3C2)o1 | 1.98% | -1.23% |
